About 7,900 targets were measured; listed, in parts, are those with a hit and a random draw of the rest. About 0.6% of all pairs of compound and target were hits. A number with no mark means an inactive call.

Sequence of UniProt P42575 (P42575 whole entry, looked up): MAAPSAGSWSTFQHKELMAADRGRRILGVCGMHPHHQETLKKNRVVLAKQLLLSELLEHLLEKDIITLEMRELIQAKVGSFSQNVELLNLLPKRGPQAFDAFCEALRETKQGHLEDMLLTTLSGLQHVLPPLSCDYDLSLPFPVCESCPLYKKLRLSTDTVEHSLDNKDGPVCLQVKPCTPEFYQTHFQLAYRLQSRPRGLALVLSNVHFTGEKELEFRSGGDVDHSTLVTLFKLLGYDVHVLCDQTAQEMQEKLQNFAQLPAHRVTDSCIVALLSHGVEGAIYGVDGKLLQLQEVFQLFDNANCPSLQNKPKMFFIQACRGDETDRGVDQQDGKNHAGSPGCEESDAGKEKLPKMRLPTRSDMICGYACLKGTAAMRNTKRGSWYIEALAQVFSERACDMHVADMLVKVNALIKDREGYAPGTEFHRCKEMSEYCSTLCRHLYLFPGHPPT
Sequence of UniProt Q9NXV6 (Q9NXV6 whole entry, looked up): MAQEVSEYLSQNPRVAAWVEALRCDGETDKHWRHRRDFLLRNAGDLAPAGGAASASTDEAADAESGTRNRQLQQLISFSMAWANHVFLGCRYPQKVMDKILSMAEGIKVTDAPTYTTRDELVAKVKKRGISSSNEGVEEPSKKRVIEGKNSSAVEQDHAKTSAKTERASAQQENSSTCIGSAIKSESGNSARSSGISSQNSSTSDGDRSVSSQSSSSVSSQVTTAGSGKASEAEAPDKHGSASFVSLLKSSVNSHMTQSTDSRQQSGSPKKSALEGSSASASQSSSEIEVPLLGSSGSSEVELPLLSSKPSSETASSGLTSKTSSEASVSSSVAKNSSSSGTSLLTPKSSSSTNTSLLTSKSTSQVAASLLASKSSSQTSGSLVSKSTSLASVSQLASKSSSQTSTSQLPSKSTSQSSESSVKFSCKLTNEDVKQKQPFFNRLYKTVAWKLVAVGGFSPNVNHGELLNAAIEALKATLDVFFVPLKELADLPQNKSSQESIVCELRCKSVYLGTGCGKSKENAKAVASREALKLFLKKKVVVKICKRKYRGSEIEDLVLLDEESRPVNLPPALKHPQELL
Sequence of UniProt P09497 (P09497 whole entry, looked up): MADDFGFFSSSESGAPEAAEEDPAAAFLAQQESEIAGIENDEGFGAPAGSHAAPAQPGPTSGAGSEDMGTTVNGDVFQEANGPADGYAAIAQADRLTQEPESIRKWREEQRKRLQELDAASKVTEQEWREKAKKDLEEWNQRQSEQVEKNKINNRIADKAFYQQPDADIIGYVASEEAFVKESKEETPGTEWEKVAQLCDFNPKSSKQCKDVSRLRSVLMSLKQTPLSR
Sequence of UniProt Q13901 (Q13901 whole entry, looked up): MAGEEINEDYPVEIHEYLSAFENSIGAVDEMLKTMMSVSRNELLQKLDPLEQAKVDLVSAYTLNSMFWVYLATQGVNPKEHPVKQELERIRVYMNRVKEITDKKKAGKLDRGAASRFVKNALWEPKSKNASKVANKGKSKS
Sequence of UniProt Q8IWY9 (Q8IWY9 whole entry, looked up): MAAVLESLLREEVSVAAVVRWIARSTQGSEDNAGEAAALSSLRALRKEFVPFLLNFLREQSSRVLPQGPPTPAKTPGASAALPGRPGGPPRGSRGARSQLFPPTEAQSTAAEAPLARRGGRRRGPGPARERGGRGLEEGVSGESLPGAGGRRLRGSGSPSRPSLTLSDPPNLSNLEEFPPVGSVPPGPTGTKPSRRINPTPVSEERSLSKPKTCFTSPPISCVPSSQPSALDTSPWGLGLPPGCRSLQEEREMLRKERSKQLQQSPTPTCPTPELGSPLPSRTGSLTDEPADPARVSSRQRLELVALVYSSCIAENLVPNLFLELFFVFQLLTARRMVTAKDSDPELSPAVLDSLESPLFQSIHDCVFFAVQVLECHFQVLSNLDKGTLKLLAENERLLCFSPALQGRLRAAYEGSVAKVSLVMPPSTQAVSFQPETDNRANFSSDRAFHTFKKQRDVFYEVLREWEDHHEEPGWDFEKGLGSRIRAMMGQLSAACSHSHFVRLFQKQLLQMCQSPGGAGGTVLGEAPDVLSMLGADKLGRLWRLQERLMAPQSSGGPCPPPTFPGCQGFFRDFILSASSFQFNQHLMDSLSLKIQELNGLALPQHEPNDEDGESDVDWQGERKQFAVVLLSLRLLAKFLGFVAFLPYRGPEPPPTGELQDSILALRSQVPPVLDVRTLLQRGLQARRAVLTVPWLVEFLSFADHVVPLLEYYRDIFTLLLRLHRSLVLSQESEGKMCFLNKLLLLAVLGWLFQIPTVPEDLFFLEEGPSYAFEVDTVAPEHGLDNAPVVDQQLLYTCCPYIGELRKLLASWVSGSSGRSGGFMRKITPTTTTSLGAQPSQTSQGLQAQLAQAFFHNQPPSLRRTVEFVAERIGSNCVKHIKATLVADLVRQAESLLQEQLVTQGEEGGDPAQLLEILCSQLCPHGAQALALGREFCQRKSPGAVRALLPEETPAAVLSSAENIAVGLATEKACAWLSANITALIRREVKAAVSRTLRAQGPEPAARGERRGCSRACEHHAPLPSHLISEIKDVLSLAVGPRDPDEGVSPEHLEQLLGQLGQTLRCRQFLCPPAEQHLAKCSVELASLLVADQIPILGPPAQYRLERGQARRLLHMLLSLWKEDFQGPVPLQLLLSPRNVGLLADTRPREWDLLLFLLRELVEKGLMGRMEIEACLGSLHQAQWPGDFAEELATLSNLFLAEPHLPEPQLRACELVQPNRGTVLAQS
Sequence of UniProt Q10570 (Q10570 whole entry, looked up): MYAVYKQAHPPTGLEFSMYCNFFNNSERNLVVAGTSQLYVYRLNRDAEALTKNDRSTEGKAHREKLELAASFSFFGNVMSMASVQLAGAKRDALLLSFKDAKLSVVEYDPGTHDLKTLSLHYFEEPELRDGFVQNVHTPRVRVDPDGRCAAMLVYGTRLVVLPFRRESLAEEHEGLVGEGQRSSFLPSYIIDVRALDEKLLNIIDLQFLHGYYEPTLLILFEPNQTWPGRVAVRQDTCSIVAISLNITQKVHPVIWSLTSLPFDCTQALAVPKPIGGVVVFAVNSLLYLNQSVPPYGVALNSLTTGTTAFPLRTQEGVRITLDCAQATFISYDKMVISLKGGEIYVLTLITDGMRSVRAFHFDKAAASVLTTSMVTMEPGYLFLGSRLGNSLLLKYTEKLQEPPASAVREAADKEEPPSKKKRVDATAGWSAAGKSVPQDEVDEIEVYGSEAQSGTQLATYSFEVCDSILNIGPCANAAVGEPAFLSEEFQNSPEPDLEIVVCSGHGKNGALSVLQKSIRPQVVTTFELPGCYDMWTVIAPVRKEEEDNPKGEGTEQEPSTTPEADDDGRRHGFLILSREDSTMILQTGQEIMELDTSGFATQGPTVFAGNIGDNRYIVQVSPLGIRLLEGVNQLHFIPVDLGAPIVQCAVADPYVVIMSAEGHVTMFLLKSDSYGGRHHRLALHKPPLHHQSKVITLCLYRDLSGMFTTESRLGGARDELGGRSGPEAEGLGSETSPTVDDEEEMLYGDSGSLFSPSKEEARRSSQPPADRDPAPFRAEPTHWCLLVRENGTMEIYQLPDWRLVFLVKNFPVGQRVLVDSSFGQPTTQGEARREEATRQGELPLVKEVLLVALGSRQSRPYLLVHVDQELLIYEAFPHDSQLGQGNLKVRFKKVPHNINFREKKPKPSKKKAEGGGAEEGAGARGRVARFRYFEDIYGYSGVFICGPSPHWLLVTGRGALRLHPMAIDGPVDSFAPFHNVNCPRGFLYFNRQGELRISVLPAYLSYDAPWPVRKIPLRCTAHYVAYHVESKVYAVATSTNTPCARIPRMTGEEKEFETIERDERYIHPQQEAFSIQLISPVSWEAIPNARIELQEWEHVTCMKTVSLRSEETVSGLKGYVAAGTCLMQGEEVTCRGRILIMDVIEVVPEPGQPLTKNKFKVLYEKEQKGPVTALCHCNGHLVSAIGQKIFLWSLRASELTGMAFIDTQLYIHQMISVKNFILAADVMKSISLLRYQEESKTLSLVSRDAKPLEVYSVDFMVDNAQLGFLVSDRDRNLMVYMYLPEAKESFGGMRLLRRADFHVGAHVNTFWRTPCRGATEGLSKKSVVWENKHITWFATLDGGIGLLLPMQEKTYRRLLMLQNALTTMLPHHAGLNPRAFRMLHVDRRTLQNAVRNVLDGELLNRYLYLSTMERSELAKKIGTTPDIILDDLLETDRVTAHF
Sequence of UniProt P51790 (P51790 whole entry, looked up): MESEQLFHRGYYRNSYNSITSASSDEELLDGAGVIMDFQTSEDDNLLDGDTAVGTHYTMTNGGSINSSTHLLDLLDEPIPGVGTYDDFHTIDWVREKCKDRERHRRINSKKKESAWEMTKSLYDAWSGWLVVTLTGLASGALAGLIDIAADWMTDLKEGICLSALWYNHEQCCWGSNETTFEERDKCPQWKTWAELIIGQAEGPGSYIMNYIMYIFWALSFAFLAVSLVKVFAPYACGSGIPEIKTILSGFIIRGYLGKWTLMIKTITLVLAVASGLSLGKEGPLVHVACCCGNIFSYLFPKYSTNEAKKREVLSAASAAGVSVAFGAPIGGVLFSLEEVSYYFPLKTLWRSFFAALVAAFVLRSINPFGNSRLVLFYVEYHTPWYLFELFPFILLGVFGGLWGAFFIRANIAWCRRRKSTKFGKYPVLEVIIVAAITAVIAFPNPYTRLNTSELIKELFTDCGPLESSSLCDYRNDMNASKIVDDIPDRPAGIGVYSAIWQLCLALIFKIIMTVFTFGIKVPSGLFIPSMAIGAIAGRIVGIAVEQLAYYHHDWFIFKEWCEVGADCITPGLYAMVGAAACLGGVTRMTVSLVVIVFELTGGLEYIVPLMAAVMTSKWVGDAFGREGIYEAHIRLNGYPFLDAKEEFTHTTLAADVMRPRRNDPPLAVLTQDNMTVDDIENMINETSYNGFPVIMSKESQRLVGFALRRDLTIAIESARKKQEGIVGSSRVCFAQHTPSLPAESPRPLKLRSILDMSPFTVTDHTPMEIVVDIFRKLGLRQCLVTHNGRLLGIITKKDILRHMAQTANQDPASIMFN
Sequence of UniProt Q8NHZ8 (Q8NHZ8 whole entry, looked up): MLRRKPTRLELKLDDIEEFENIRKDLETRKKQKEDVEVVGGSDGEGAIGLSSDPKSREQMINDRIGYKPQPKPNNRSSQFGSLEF

Compound in one assay: CCCc1cc(C)[nH]c(=O)c1CNC(=O)c1cc(-c2ccnc(N3CCN(C)CC3)c2)cc2c1cnn2C(C)C
Briefly: log2 fold change, soluble protein after heating vs DMSO (PISA); higher = thermal stabilisation; K562 cells, 10 uM, 30 min; active = over 0.2 and 3.5 SD of the protein, either way, in both replicates (recomputed). The essentials: (§1)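 Quantification of soluble protein used TMTpro 16plex LC-MS/MS, with channel sums equalised. Samples were the supernatant after 21,000xg for 90 min of pooled aliquots from K562 cells (2×10^6 cells/mL) treated with 10 μM compound for 30 min, heated for 3 min over 48°C-58°C, and extracted in PBS with 0.5% NP-40 at 4°C. Values, from duplicates, describe thermal stability against control samples on a log2 fold-change scale.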
For the target CDCA2 (UniProt Q69YH5), the log2 fold change was -0.027.

Consider COPS8 (UniProt Q99627), for which the log2 fold change is -0.056.

In the case of CNOT4 isoform 6 (UniProt O95628), the log2 fold change was -0.069.

Regarding CNOT2 (UniProt Q9NZN8), the log2 fold change was -0.018.

CCAR2 isoform 2 (UniProt Q8N163): the log2 fold change is 0.28.

Take COX6B1 (UniProt P14854): the log2 fold change is -0.069.

As for COPS3 (UniProt Q9UNS2), the log2 fold change was -0.044.

As for CDAN1 (UniProt Q8IWY9), the log2 fold change is 0.022.

CRTC2 (UniProt Q53ET0): the log2 fold change is 0.103.

On to COASY isoform 2 (UniProt Q13057), for which the log2 fold change is -0.007.

With CDC26 (UniProt Q8NHZ8), the log2 fold change is 0.056.

For the target CPSF1 (UniProt Q10570), the log2 fold change is -0.005.

As to CSNK2A2 (UniProt P19784), the log2 fold change was -0.035.

As for CLCN3 isoform 2 (UniProt P51790), the log2 fold change is -0.023.

With CAVIN1 (UniProt Q6NZI2), the log2 fold change was 0.073.

With CBX5 (UniProt P45973), the log2 fold change is -0.051.

As to CAMK2G isoform 6 (UniProt Q13555), the log2 fold change is 0.15.

Consider CNTN4 (UniProt Q8IWV2), for which the log2 fold change was 0.364.

Turning to CDK13 (UniProt Q14004), the log2 fold change was -0.011.

CDK9 isoform 2 (UniProt P50750): the log2 fold change is 0.036.

Regarding CDKN2AIP (UniProt Q9NXV6), the log2 fold change is 0.023.

For the target C1D (UniProt Q13901), the log2 fold change is -0.019.

COX5B (UniProt P10606): the log2 fold change is 0.013.

Take CLTB (UniProt P09497): the log2 fold change was -0.036.

Regarding CHD3 isoform 3 (UniProt Q12873), the log2 fold change was 0.081.

As for CELF2 isoform 3 (UniProt O95319), the log2 fold change was -0.02.

As for CSNK1D (UniProt P48730), the log2 fold change was 0.015.

As for CDK5 (UniProt Q00535), the log2 fold change is 0.078.

Turning to CASP2 (UniProt P42575), the log2 fold change is 0.086.

For the target CLINT1 isoform 3 (UniProt Q14677), the log2 fold change was -0.019.

In the case of CAMKK2 (UniProt Q96RR4), the log2 fold change was 0.277.

Take CDK11B (UniProt P21127): the log2 fold change was -0.063.

As for C4orf33 (UniProt Q8N1A6), the log2 fold change was 0.07.

On to CALCOCO2 isoform 4 (UniProt Q13137), for which the log2 fold change was -0.052.

Compound in a further assay: CCN(CC)Cc1ccc2cc(COC(=O)Nc3ccc(C(=O)NO)cc3)ccc2c1 [givinostat]
The description is as above. Put shortly:
as §1
For CDCA2 (UniProt Q69YH5), the log2 fold change was 0.382.

For the target COPS8 (UniProt Q99627), the log2 fold change was 0.049.

On to CNOT4 isoform 6 (UniProt O95628), for which the log2 fold change was -0.064.

With CNOT2 (UniProt Q9NZN8), the log2 fold change was 0.059.

As to CCAR2 isoform 2 (UniProt Q8N163), the log2 fold change is 0.144.

Turning to COX6B1 (UniProt P14854), the log2 fold change was -0.025.

For COPS3 (UniProt Q9UNS2), the log2 fold change was -0.056.

CDAN1 (UniProt Q8IWY9): the log2 fold change is 0.023.

With CRTC2 (UniProt Q53ET0), the log2 fold change was 0.181.

Consider COASY isoform 2 (UniProt Q13057), for which the log2 fold change was -0.04.

With CDC26 (UniProt Q8NHZ8), the log2 fold change is 0.056.

Consider CPSF1 (UniProt Q10570), for which the log2 fold change was 0.058.

Consider CSNK2A2 (UniProt P19784), for which the log2 fold change is 0.03.

As for CLCN3 isoform 2 (UniProt P51790), the log2 fold change is 0.029.

CAVIN1 (UniProt Q6NZI2): the log2 fold change is 0.041.

On to CBX5 (UniProt P45973), for which the log2 fold change was 0.043.

Take CAMK2G isoform 6 (UniProt Q13555): the log2 fold change was 0.025.

As to CNTN4 (UniProt Q8IWV2), the log2 fold change was 0.278.

Consider CDK13 (UniProt Q14004), for which the log2 fold change was -0.021.

Turning to CDK9 isoform 2 (UniProt P50750), the log2 fold change is 0.014.

CDKN2AIP (UniProt Q9NXV6): the log2 fold change is 0.012.

In the case of C1D (UniProt Q13901), the log2 fold change was -0.002.

Turning to COX5B (UniProt P10606), the log2 fold change is 0.065.

With CLTB (UniProt P09497), the log2 fold change was 0.047.

In the case of CHD3 isoform 3 (UniProt Q12873), the log2 fold change is 0.226.

As for CELF2 isoform 3 (UniProt O95319), the log2 fold change is -0.008.

On to CSNK1D (UniProt P48730), for which the log2 fold change is -0.254.

As to CDK5 (UniProt Q00535), the log2 fold change is 0.003.

Consider CASP2 (UniProt P42575), for which the log2 fold change is 0.039.

In the case of CLINT1 isoform 3 (UniProt Q14677), the log2 fold change is -0.01.

As for CAMKK2 (UniProt Q96RR4), the log2 fold change was -0.017.

In the case of CDK11B (UniProt P21127), the log2 fold change is 0.114.

In the case of C4orf33 (UniProt Q8N1A6), the log2 fold change was 0.055.

On to CALCOCO2 isoform 4 (UniProt Q13137), for which the log2 fold change is 0.

Source of the values: the supplement of paper PMC10849652.
